We go through 22 compounds from PubChem BioAssay (NCATS).

Inconclusive results are not listed. Calls of active or inactive are those of the source. Calls follow the shape of the dose curve; as a rule, active = well fitted inhibition curve with a large enough effect; inconclusive = small, poorly fitted or top-dose-only effect; inactive = no such curve, though single readings can be large or run the other way.

This experiment in a line: HTS Assay for Allosteric Antagonists of the Human D2 Dopamine Receptor: Hit Validation in HTRF (AID 624455).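 Also: stable D1 dopamine receptor cell line scored for blocking the D1 response.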 Conditions: Cells stably expressing D1 dopamine receptor, inhibition mode; series mostly up to 46.1 µM. The source says:
Dopamine receptors (DARs) are involved in the etiology and/or therapy of a number of neuropsychiatric and endocrine disorders. For instance, all receptor-based antiparkinsonian drugs work via stimulating the D2 DAR subtype whereas all FDA-approved antipsychotic agents are antagonists of this receptor. […] There are three different types of allosteric modulators that we are seeking, two of which will stimulate or augment receptor signaling, allosteric agonists and potentiators, while the third, allosteric antagonists, will attenuate receptor signaling. The present primary screening assay measures compound antagonism after an EC80 addition of dopamine by tracking calcium flux in a […], inducible Hek293 Trex D2 cell line. This assay measures activity of the hits in the D1 HTRF assay.
NIH Chemical Genomics Center [NCGC]
NIH Molecular Libraries Probe Centers Network [MLPCN]
Assay Submitter (PI): David Sibley
Cells stably expressing the D1 dopamine receptor will be run in an HTRF assay and compounds will be examined for the ability to inhibit the D1 mediated response.
As for `CCC(NC(C)C)C(O)c1ccc(O)c(O)c1` (configuration not stated), the result was inactive.

Turning to `C[C@@H]1C(=O)NC2=Nc3cccc(Cl)c3CN21`, the call was inactive.

As to `CCCC1O[C@@H]2C[C@H]3[C@@H]4CCC5=CC(=O)C=C[C@]5(C)[C@H]4[C@@H](O)C[C@]3(C)[C@]2(C(=O)CO)O1` (some centres not stated), the outcome was inactive.

Regarding `CC(CCc1ccccc1)NCC(O)c1ccc(O)c(C(N)=O)c1` (configuration not stated), the outcome was inactive.

`CC1(C)CCC(NC(=O)[C@@H](N)CCC(=O)O)CC1`: the outcome was inactive.

`CN1C2CCC1CC(OC(=O)c1c[nH]c3ccccc13)C2` (configuration not stated): the call was inactive.

As to `Oc1ccc(O)cc1`, the call was inactive.

With `CNCCC=C1c2ccccc2CCc2ccccc21`, the call was inactive.

For the compound `O=C1CCC(c2ccc(-n3ccnc3)cc2)=NN1`, the compound was classed as inactive.

On to `COC(=O)[C@H]1[C@H]2C[C@H]3c4[nH]c5ccccc5c4CCN3C[C@H]2CC[C@@H]1O`, for which the call was inactive.

With `C[C@]12CC[C@@H]3c4ccc(O)cc4CC[C@H]3[C@@H]1CC[C@@H]2O`, the call was inactive.

Regarding `N[C@@H](Cc1cnc[nH]1)C(=O)O`, the compound was called inactive.

With `CC[C@H](C)C(=O)O[C@H]1CCC=C2C=C[C@H](C)[C@H](CC[C@@H]3C[C@@H](O)CC(=O)O3)[C@H]21`, the outcome was inactive.

`COc1cc2c(cc1O)CC[C@@H]1[C@@H]2CC[C@]2(C)[C@@H](O)CC[C@@H]12`: the compound was called inactive.

As to `CCCn1c(=O)[nH]c(=O)c2[nH]cnc21`, the compound was called inactive.

As to `C[N+]1(CCCCC[N+]2(C)CCCC2)CCCC1`, the outcome was inactive.

In the case of `CC(=O)O[C@H]1C[C@@H]2CC[C@@H]3[C@H](CC[C@@]4(C)[C@H]3C[C@H]([N+]3(C)CCCCC3)[C@@H]4OC(C)=O)[C@@]2(C)C[C@@H]1[N+]1(C)CCCCC1`, the outcome was inactive.

Take `Nc1cc(Cl)c(NC2=NCCN2)c(Cl)c1`: the call was inactive.

On to `O=C(O)c1cc2cc(Cc3cccnc3)ccc2o1`, for which the compound was called inactive.

On to `N[C@H](CO)C(=O)O`, for which the compound was called inactive.

Take `CC(C)COC(=O)OCN1C(=O)CN(CCN2CC(=O)N(COC(=O)OCC(C)C)C(=O)C2)CC1=O`: the compound was called inactive.

For `COc1cc(NS(C)(=O)=O)ccc1Nc1c2ccccc2nc2ccccc12`, the result was inactive.
